Values without a mark were called inactive. Results filed as inconclusive are left out. Where a call stands in place of a potency, no number is given. Active and inactive are the calls of the source. The call rests on the fitted dose curve; in most records, active means well fitted curve in the direction sought with a large enough effect; inconclusive means small, poorly fitted or top-dose-only effect, or another doubt; inactive means no such curve, though single readings can be large; an effect the other way counts as inactive or inconclusive.
What was measured:
[1] = molecular target: Glutathione peroxidase 1 (Homo sapiens) (UniProt P07203); assay: Primary qHTS Assay for Inhibitors of Recombinant Selenoprotein Glutathione Peroxidase 1 (GPX1) (AID 1845191); further: nearly all actives have a fitted effect of over 65% in size
Sequence of Glutathione peroxidase 1 (Homo sapiens) (P07203 whole entry, looked up): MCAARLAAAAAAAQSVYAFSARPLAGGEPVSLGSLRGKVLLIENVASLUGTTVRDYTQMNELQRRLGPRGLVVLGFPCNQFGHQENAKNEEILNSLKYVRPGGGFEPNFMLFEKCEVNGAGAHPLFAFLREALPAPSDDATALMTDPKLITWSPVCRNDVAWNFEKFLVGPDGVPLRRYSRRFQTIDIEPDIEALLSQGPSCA
Outline: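 GR-coupled readout: NADPH consumption tracked by fluorescence, ex 340/em 450 nm, at t=0 and after 15 min at RT. Final mix 10 nM GPX1, 1 mM GSH, 0.5 mM CHP, 0.5 mM NADPH, 100 nM GR, 0.01% BSA, following 30 min enzyme–compound preincubation.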

[2] = molecular target: Phospholipid hydroperoxide glutathione peroxidase GPX4 (Homo sapiens) (UniProt P36969); assay: Primary qHTS Assay for Inhibitors of Recombinant Selenoprotein Glutathione Peroxidase 4 (GPX4) (AID 1845192); further: nearly all actives have a fitted effect of over 65% in size
Sequence of Phospholipid hydroperoxide glutathione peroxidase GPX4 (Homo sapiens) (P36969 whole entry, looked up): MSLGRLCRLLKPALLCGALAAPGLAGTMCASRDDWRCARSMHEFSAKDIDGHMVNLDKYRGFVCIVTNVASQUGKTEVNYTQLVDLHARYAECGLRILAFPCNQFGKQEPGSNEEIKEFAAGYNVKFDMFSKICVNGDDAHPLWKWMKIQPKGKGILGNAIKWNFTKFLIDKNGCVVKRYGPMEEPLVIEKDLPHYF
Outline: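 Steps: GPX4 plus compound, 30 min RT; add GR/GSH/NADPH master mix; start with cumene hydroperoxide; read 340/450 nm fluorescence at 0 and 15 min. Finals were 200 nM GPX4, 1 mM GSH, 0.5 mM CHP, 0.5 mM NADPH, 100 nM GR.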

[3] = molecular target: Luciferin 4-monooxygenase (Photinus pyralis) (UniProt P08659); assay: Primary firefly luciferase (FLuc) qHTS assay for identification of artifact compounds. (AID 1845220); further: nearly all actives have a fitted effect of over 60% in size
Outline: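 D-luciferin and ATP (10 uM each, final) in Tris acetate buffer pH 7.6 were incubated with compounds for 15 min at room temperature. The reaction was started with 10 nM Photinus pyralis luciferase and luminescence read after 5 min. Percent inhibition was fitted to a 4-parameter Hill equation.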

[4] = system: Nanoluciferase (engineered Oplophorus gracilirostris luciferase); assay: Primary Nanoluciferase (NLuc) qHTS assay for identification of artifact compounds. (AID 1845222); further: series mostly up to about 54 µM
Outline: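 Diluted conditioned medium from NLuc-expressing S16 cells treated with compounds for 15 min at room temperature, then Nano-Glo substrate added; luminescence read after 5 min. Percent inhibition versus no-enzyme and DMSO controls fitted to 4-parameter Hill equation.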

[5] = Primary redox qHTS assay for identification of artifact compounds. (AID 1845223)
Outline: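 Redox-cycling detection via DTT (250 uM final) oxidation coupled to Amplex Red (25 uM)/HRP (250 mU/mL) in HBSS. 15 min preincubation plus 30 min after DTT, room temperature. Ex/Em 525/598 nm; 4-parameter Hill fit against DMSO and 10 uM DA3003.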

[6] = Primary fluorescence-based thiol-reactive (MSTI) qHTS assay for identification of artifact compounds. (AID 1845221); further: nearly all actives have a fitted effect of over 65% in size; further: potency means the concentration at half of the fitted maximal effect;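 on activity change, negative = thiol reactive: series mostly up to about 54 µM; thiol-reactive compounds lower the probe fluorescence signal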
Outline: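 Thiol-reactive compounds detected by quenching of 4 uM MSTI fluorescence (525/598 nm) after 1 h room-temperature dark incubation in PBS pH 7.4, 2% DMSO. qHTS titration; percent inhibition Hill-fitted against Acetyl-MSTI/MSTI controls.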

Row | SMILES | Potency [1] | Potency [2] | Potency [3] | Potency [4] | Potency [5] | Potency [6] | activity change, negative = thiol reactive [6] | activity, negative = inhibition [4]
1 | COC(=O)C1=COC(O[C@@H]2O[C@H](CO)[C@@H](O)[C@H](O)[C@H]2O)C2C(C)C(=O)CC12 (some centres not stated) | inactive | inactive | inactive | inactive | inactive | – | – | –
2 | C/C=C(/C)C(=O)OC1C2OC2C2(CO2)C2C3OC(=O)C(C)C3CCC12C (configuration not stated) | inactive | inactive | – | inactive | inactive | inactive | – | –
3 | C=C1C(=O)O[C@@H]2/C=C(\C)CC/C=C(\C(=O)O[C@@H]3O[C@H](CO)[C@@H](O)[C@H](O)[C@H]3O)CC[C@@H]12 | inactive | inactive | – | inactive | – | 4.12 µM (active) | – | –
4 | CC(C)=CCC/C(C)=C/CO[C@@H]1O[C@H](CO[C@@H]2OC[C@](O)(CO)[C@H]2O)[C@@H](O)[C@H](O)[C@H]1O | inactive | inactive | inactive | inactive | inactive | – | – | –
5 | C[C@@H]1CC[C@]2(C(=O)O[C@@H]3O[C@H](CO[C@@H]4O[C@H](CO)[C@@H](O)[C@H](O)[C@H]4O)[C@@H](O)[C@H](O)[C@H]3O)CC[C@]3(C)C(=CCC4[C@@]5(C)CC[C@H](O)[C@](C)(C(=O)O)C5CC[C@]43C)[C@@H]2[C@]1(C)O (some centres not stated) | inactive | inactive | – | – | – | – | 22.8% [at 11.5 µM] | 2.17% [at 11.6 µM]
6 | CC1=C[C@H]2[C@@H](CC1=O)[C@H](C)C[C@H](O)[C@H]2C(C)C | inactive | inactive | – | inactive | inactive | inactive | – | –
7 | CC(C)C(NC(=O)c1ccc(O)cc1)C(=O)N1CCCC1C(=O)Nc1c(O)cccc1C(=O)O (configuration not stated) | inactive | inactive | inactive | inactive | inactive | – | – | –
8 | C/C=C/C=C/C=C/C(=O)O[C@@H]1[C@@H](OC)C2=C(C(=O)N(C(CCC(=O)O)C(=O)O)C2)[C@@]2(C)CCCC(C)(C)[C@H]12 (some centres not stated) | inactive | inactive | – | inactive | inactive | inactive | – | –
9 | CC1=CC2=C(C)C(=O)[C@](C)(O)[C@H](O)C2=CO1 | inactive | inactive | inactive | inactive | inactive | – | – | –
10 | O=C(COCC(=O)N1CCN(C(c2ccccc2)c2ccccc2)CC1)Nc1ccc(Cl)cc1C(=O)O | inactive | inactive | – | inactive | inactive | inactive | – | –
11 | CC(=O)OC1C(C)C2C(OC3OC(CO)C(O)C(O)C3O)OC=C(C(=O)O)C2C1OC(=O)c1ccccc1 (configuration not stated) | inactive | inactive | inactive | inactive | inactive | – | – | –
12 | COC(=O)C(Cc1ccccc1)NC(=O)c1ccccc1 (configuration not stated) | inactive | inactive | – | inactive | inactive | inactive | – | –
13 | COC(=O)[C@H](Cc1ccc([N+](=O)[O-])cc1)NC(=O)c1cccc2ccccc12 | inactive | inactive | inactive | inactive | inactive | – | – | –
14 | CC(=O)O[C@H]1[C@H](OC(=O)C(C)C)[C@]2(C)OC3(CC[C@]2(C)[C@H]2CCC[C@]4(CO4)[C@]12C)COC(=O)C3 (some centres not stated) | inactive | inactive | – | inactive | inactive | inactive | – | –
15 | C[C@]1(OC(=O)/C=C/c2ccc(O)cc2)C[C@@H](O)[C@]2(O)C=CO[C@@H](O[C@@H]3O[C@H](CO)[C@@H](O)[C@H](O)[C@H]3O)C12 (some centres not stated) | inactive | inactive | – | inactive | inactive | inactive | – | –
16 | CC(=C\C(C)O)/C=C(\C)C(=O)CC1CC(CC(N)=O)CC(=O)O1 (configuration not stated) | inactive | inactive | – | inactive | inactive | inactive | – | –
17 | CC(=O)/C=C/C1(O)C(C)(C)CC(O)CC1(C)O (configuration not stated) | inactive | inactive | inactive | inactive | inactive | – | – | –
18 | C=C1C(=O)O[C@@H]2CC(C)=C([C@@H](C)CCCOC(C)=O)[C@@H](O)[C@H]12 | inactive | inactive | – | inactive | inactive | 16.5 µM (active) | – | –
19 | C=C1C(OC(C)=O)CCC2(C)CCC(C(C)(C)O)CC12 (configuration not stated) | inactive | inactive | – | inactive | inactive | inactive | – | –
20 | CC(O)C1NC(=O)C2CCCN2C1=O (configuration not stated) | inactive | inactive | – | inactive | inactive | inactive | – | –
21 | Cc1cc(O[C@@H]2O[C@H](COC(=O)CC(=O)O)[C@@H](O)[C@H](O)[C@H]2O)c(C(C)C)cc1O | inactive | inactive | – | inactive | – | 5.19 µM (active) | – | –
22 | COc1cc(O[C@@H]2O[C@H](CO[C@H]3OC[C@](O)(CO)[C@H]3O)[C@@H](O)[C@H](O)[C@H]2O)cc(OC)c1O | inactive | inactive | inactive | inactive | inactive | – | – | –
23 | COc1cncc(C#Cc2ccccn2)c1 | inactive | inactive | – | inactive | inactive | inactive | – | –

Reference: PubChem BioAssay (NCATS)
